Experimental data from PubChem BioAssay (EPA / NIEHS).
Values joined by “and” are separate entries in the source; they are usually repeats but may differ in a detail not shown here. Identical values can stand only once. Records with an inconclusive call do not appear. More than one record can exist for a structure, and the calls need not agree. Active and inactive are the calls of the source. Rule for the calls, unless noted: active = hit-call score of the fitted dose curve at least 0.9, where 1 is the maximum; inactive = score below 0.9.

Columns and labels:
[1] = target: Retinoic acid receptor RXR-alpha (Homo sapiens) (UniProt P19793); test: ATG_RXRa_TRANS: Attagene TRANS-FACTORIAL HepG2 Assay for human Retinoid X Receptor alpha (RXRa) (AID 2283012; active = hit-call score of the fitted dose curve at least 0.9, where 1 is the maximum)
Outline: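 Read-out: fluorescent reporter-transcript fragments quantified by capillary electrophoresis after RT-PCR. Transiently transfected HepG2 cells carrying GAL4-UAS reporters and NR-GAL4 chimeras were exposed to chemical for 24 h; activity scored as increase over DMSO.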

[2] = target: human Retinoid X Receptor beta (RXRb), RXRB (gene 6257) (UniProt P28702); test: ATG_RXRb_TRANS: Attagene TRANS-FACTORIAL HepG2 Assay for human Retinoid X Receptor beta (RXRb) (AID 2283013; active = hit-call score of the fitted dose curve at least 0.9, where 1 is the maximum)
Outline: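 Read-out: reporter mRNA induction via RT-PCR plus capillary electrophoresis fluorescence, analysed as signal increase relative to DMSO. Cells were human HepG2, transiently transfected with GAL4-UAS reporter constructs and chimeric receptor-Gal4 fusions, dosed for 24 h.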

[3] = target: human Thyroid Receptor alpha (THRa1), THRA (gene 7067) (UniProt P10827); test: ATG_THRa1_TRANS: Attagene TRANS-FACTORIAL HepG2 Assay for human Thyroid Receptor alpha (THRa1) (AID 2283014; active = hit-call score of the fitted dose curve at least 0.9, where 1 is the maximum)
Outline: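 Transient HepG2 transfection, NR-Gal4 chimera driving GAL4-UAS reporters; 24 h compound exposure; total RNA, oligo(dT) RT, PCR, fluorescent primer extension, capillary electrophoresis. Upward direction vs DMSO control.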

[4] = read-out: E-selectin (Homo sapiens) (UniProt P16581); test: BSK_3C_Eselectin: BioMAP Diversity Plus: 3C Assay for Eselectin Biomarker Activity (AID 2283015); conditions: primary human endothelial cells (HUVEC); actives raise or lower the signal
Outline: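 HUVEC, 3C stimulation; compound exposure 24 h; E-selectin by ELISA; gain- or loss-of-signal fitted bidirectionally vs DMSO baseline.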

[5] = read-out: Interleukin-1 alpha (IL1a), IL1A (gene 3552); test: BSK_BE3C_IL1a: BioMAP Diversity Plus: BE3C Assay for Interleukin-1 alpha (IL1a) Biomarker Activity (AID 2283016); conditions: primary human bronchial epithelial cells; actives raise or lower the signal
Outline: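 ELISA read-out of IL-1a from human lung bronchial epithelial primary cells, 24 h post-dose. Gain or loss of signal fitted relative to DMSO negative control.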

[6] = read-out: Monocyte Chemoattractant Protein-1 (MCP1), CCL2 (gene 6347); test: BSK_3C_MCP1: BioMAP Diversity Plus: 3C Assay for Monocyte Chemoattractant Protein-1 (MCP1) Biomarker Activity (AID 2283017); conditions: primary human endothelial cells (HUVEC); actives raise or lower the signal
Outline: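 HUVEC, 3C system; 24 h chemical exposure; MCP-1 by ELISA; bidirectional curve fit vs DMSO baseline.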

[7] = read-out: Monocyte Chemoattractant Protein-1 (MCP1), CCL2 (gene 6347); test: BSK_4H_MCP1: BioMAP Diversity Plus: 4H Assay for Monocyte Chemoattractant Protein-1 (MCP1) Biomarker Activity (AID 2283018); conditions: primary human endothelial cells (HUVEC); actives raise or lower the signal
Outline: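 HUVEC primary cells, 24 h post-dose, MCP-1 by ELISA. Gain or loss of signal fitted bidirectionally vs DMSO baseline. Cytotoxicity: SRB stain (0.1% after 10% TCA fixation), read 560 nm, parallel cultures.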

[8] = read-out: Human Leukocyte Antigen - DR isotype (HLADR), HLA-DRA (gene 3122); test: BSK_3C_HLADR: BioMAP Diversity Plus: 3C Assay for Human Leukocyte Antigen - DR isotype (HLADR) Biomarker Activity (AID 2283019); conditions: primary human endothelial cells (HUVEC); actives raise or lower the signal
Outline: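 HUVEC, 3C stimulation, 24 h post-dose; HLA-DR by ELISA; bidirectional curve fit vs DMSO baseline; gain or loss of signal scored.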

[9] = read-out: Interleukin-8 (IL8), CXCL8 (gene 3576); test: BSK_3C_IL8: BioMAP Diversity Plus: 3C Assay for Interleukin-8 (IL8) Biomarker Activity (AID 2283020); conditions: primary human endothelial cells (HUVEC); actives raise or lower the signal
Outline: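 HUVEC, 3C stimulation; 24 h compound exposure; IL-8 read by ELISA; gain or loss of signal fitted relative to DMSO control.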

[10] = read-out: Monokine induced gamma interferon (MIG), CXCL9 (gene 4283); test: BSK_3C_MIG: BioMAP Diversity Plus: 3C Assay for Monokine induced gamma interferon (MIG) Biomarker Activity (AID 2283021); conditions: primary human endothelial cells (HUVEC); actives raise or lower the signal;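 for AC50: MIG protein level measured by immunoassay in the treated endothelial cultures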
Outline: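 HUVEC, 3C system; 24 h chemical exposure; MIG by ELISA; bidirectional fit vs DMSO baseline.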

[11] = BSK_3C_SRB: Viability Assessment in the BioMAP Diversity Plus: 3C Assay (AID 2283023); conditions: primary human endothelial cells (HUVEC);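 note: fitted both ways against DMSO so a hit may be signal rise or drop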
Outline: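 HUVEC, 24 h post-dose; 10% TCA fix, 0.1% SRB stain, A560 nm. Bidirectional curve fit vs DMSO negative control.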

[12] = read-out: Matrix Metallopeptidase 1 (MMP1), MMP1 (gene 4312); test: BSK_BE3C_MMP1: BioMAP Diversity Plus: BE3C Assay for Matrix Metallopeptidase 1 (MMP1) Biomarker Activity (AID 2283024); conditions: primary human bronchial epithelial cells; actives raise or lower the signal
Outline: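 ELISA read-out of MMP1 in human lung bronchial epithelial primary cultures, 24 h post-dose; bidirectional curve fit vs DMSO baseline, gain or loss of signal scored.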

[13] = read-out: Pselectin, SELP (gene 6403); test: BSK_4H_Pselectin: BioMAP Diversity Plus: 4H Assay for Pselectin Biomarker Activity (AID 2283026); conditions: primary human endothelial cells (HUVEC); actives raise or lower the signal
Outline: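 HUVEC, 24 h chemical exposure; P-selectin read by ELISA. Bidirectional curve fit vs DMSO baseline; gain or loss of signal scored.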

[14] = BSK_4H_SRB: Viability Assessment in the BioMAP Diversity Plus: 4H Assay (AID 2283027); conditions: primary human endothelial cells (HUVEC);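 note: cells exposed to compound for 24 h before staining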;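 for AC50: curves fitted both ways versus DMSO so AC50 may be loss or gain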
Outline: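 Cytotoxicity read-out in primary human endothelial cells: after 24 h compound exposure, cells were TCA-fixed (10%), stained with 0.1% SRB and absorbance taken at 560 nm. Values fitted in both directions relative to DMSO.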

[15] = BSK_BE3C_SRB: Viability Assessment in the BioMAP Diversity Plus: BE3C Assay (AID 2283028); conditions: primary human bronchial epithelial cells;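 for AC50: fitted both ways so AC50 may mark signal gain or loss versus DMSO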
Outline: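 Primary human bronchial epithelium; chemical dosing, 24 h; 10% TCA fix, 0.1% SRB stain, A560; bidirectional fit vs DMSO baseline.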

[16] = read-out: Thrombomodulin, THBD (gene 7056); test: BSK_3C_Thrombomodulin: BioMAP Diversity Plus: 3C Assay for Thrombomodulin Biomarker Activity (AID 2283029); conditions: primary human endothelial cells (HUVEC); actives raise or lower the signal
Outline: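 HUVEC, 3C conditions; compound 24 h; thrombomodulin by ELISA; bidirectional curve fit vs DMSO baseline; parallel SRB total-protein staining for cytotoxicity.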

[17] = read-out: Urokinase-type plasminogen activator receptor (uPAR), PLAUR (gene 5329); test: BSK_4H_uPAR: BioMAP Diversity Plus: 4H Assay for Urokinase-type plasminogen activator receptor (uPAR) Biomarker Activity (AID 2283030); conditions: primary human endothelial cells (HUVEC); actives raise or lower the signal
Outline: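 HUVEC, 24 h post-dose; uPAR by ELISA; bidirectional fit vs DMSO baseline.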

[18] = read-out: Vascular endothelial growth factor receptor 2 (Homo sapiens) (UniProt P35968); test: BSK_4H_VEGFRII: BioMAP Diversity Plus: 4H Assay for Vascular endothelial growth factor receptor 2 (VEGFR2) Biomarker Activity (AID 2283031); conditions: primary human endothelial cells (HUVEC); actives raise or lower the signal;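 for AC50: cell-surface VEGFR2 protein level quantified by ELISA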
Outline: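 HUVEC (human primary), 4H system; 24 h post-dose; VEGFRII by ELISA; bidirectional curve fit vs DMSO baseline; gain or loss of signal scored.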

[19] = target: human Vitamin D Receptor (VDR), VDR (gene 7421) (UniProt P11473); test: ATG_VDR_TRANS: Attagene TRANS-FACTORIAL HepG2 Assay for human Vitamin D Receptor (VDR) (AID 2283022; active = hit-call score of the fitted dose curve at least 0.9, where 1 is the maximum)
Outline: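 RT-PCR/capillary electrophoresis read-out of reporter mRNA induction in transiently transfected HepG2; 24 h dosing; chimeric NR-Gal4 (TRANS format); gain-of-signal fit against DMSO baseline.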

[20] = BSK_3C_Vis: BioMAP Diversity Plus: 3C Assay for Morphology Visualization (AID 2283025); conditions: primary human endothelial cells (HUVEC);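 note: fitted both ways so gain or loss versus DMSO counts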;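 for AC50: light microscopy image of cell morphology used as background control; cells imaged 24 h after dosing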
Outline: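 HUVEC, 3C system; light microscopy of morphology at 24 h post-dose. Bidirectional fit vs DMSO baseline. Secondary readout, background-control function.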

Measured: AC50

Sequence of human Thyroid Receptor alpha (THRa1), THRA (gene 7067) (P10827 whole entry, looked up, the tested form may be a part): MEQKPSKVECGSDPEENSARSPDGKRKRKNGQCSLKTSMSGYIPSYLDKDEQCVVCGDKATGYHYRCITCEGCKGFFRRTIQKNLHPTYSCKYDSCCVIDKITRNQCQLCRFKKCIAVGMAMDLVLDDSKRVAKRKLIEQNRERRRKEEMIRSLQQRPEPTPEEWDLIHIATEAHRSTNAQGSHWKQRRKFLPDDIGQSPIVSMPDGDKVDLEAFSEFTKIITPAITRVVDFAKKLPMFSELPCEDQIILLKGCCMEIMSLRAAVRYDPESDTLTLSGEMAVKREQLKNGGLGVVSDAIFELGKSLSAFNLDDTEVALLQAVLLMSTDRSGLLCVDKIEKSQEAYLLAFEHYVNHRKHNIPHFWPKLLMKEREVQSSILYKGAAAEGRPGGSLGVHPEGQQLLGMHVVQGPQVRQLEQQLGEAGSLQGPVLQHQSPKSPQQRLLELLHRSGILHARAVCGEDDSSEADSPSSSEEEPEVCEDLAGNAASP
Sequence of Retinoic acid receptor RXR-alpha (Homo sapiens) (P19793 whole entry, looked up, the tested form may be a part): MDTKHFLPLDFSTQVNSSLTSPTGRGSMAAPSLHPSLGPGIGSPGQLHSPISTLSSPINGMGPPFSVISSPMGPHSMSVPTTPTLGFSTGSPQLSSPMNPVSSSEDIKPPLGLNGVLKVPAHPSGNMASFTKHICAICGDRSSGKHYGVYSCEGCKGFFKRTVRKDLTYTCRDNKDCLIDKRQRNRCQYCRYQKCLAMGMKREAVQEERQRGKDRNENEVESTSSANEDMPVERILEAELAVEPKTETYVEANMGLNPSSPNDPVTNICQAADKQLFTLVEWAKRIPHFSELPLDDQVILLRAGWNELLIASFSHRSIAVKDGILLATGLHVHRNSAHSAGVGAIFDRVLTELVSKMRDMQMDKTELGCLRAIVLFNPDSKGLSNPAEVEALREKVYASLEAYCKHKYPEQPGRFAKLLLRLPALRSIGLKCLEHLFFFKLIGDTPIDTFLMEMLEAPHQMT
Sequence of human Retinoid X Receptor beta (RXRb), RXRB (gene 6257) (P28702 whole entry, looked up, the tested form may be a part): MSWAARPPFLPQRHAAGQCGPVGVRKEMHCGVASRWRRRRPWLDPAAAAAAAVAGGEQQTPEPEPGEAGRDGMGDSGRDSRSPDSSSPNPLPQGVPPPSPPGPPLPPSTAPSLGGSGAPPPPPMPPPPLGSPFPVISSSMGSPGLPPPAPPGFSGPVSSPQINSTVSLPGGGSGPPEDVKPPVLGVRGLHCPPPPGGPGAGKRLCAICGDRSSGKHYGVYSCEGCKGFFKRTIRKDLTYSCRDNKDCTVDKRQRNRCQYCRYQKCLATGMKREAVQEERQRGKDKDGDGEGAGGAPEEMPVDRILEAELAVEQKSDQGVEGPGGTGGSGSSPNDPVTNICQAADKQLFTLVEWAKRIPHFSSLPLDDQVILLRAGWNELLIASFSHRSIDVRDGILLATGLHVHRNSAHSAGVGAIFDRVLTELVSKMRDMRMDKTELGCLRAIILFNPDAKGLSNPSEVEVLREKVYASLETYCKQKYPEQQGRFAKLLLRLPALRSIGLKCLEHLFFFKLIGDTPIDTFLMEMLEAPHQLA
Sequence of human Vitamin D Receptor (VDR), VDR (gene 7421) (P11473 whole entry, looked up, the tested form may be a part): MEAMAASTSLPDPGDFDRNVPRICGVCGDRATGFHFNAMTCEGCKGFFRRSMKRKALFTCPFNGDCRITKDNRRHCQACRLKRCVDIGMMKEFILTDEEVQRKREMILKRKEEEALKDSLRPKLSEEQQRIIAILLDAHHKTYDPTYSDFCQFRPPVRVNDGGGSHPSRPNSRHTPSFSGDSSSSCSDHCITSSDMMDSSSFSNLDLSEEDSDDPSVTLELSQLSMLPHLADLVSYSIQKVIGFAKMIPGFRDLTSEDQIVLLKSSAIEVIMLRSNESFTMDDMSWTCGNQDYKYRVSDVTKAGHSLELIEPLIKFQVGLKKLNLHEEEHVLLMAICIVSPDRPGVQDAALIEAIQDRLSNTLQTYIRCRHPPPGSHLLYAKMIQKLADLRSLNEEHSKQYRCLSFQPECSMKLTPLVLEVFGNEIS
Sequence of E-selectin (Homo sapiens) (P16581 whole entry, looked up): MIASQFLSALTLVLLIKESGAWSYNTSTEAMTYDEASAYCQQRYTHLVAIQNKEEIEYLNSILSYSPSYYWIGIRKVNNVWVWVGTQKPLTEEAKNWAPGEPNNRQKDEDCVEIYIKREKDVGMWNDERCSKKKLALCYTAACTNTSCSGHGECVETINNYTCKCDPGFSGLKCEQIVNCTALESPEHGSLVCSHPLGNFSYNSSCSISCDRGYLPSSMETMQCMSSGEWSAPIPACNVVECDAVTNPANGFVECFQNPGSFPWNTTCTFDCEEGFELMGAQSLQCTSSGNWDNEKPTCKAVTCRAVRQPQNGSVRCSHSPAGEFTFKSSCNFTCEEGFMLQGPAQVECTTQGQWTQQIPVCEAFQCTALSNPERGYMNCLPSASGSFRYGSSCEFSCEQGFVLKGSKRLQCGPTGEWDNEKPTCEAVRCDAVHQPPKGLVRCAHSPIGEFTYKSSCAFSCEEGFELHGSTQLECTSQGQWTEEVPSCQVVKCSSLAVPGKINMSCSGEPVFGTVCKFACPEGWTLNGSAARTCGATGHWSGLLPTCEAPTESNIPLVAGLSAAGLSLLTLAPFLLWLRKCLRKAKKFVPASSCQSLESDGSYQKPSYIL

C=CC(=O)OCCCC
inactive: [1] | [2] | [3]

OCCc1ccccc1
inactive: [1] | [2] | [3]

CCOC(=O)C(C#N)=C(c1ccccc1)c1ccccc1
inactive: [1] | [3] | [4] | [5] | [6] | [7] | [8] | [9] | [10] | [13] | [14] | [15] | [16] | [17] | [18]
active: [2] 26.6 µM | [7] 1 µM | [11] 25.6 µM and 20 µM | [12] 25.2 µM and 31.1 µM | [16] 8.14 µM

Clc1ccc(C(c2ccccc2Cl)C(Cl)Cl)cc1 (stereo not given)
inactive: [1] | [3]
active: [2] 9.66 µM

CN(c1nccc(=O)[nH]1)C1CCN(c2nc3ccccc3n2Cc2ccc(F)cc2)CC1
inactive: [1] | [2] | [3] | [4] | [5] | [6] | [7] | [8] | [9] | [10] | [19] | [11] | [20] | [14] | [15] | [16] | [17] | [18]
active: [12] 7.77 nM | [13] 0.00777 µM

C=CCCCCCCCCCC
inactive: [1] | [2] | [3]

Oc1c(Cl)cc(Cl)c(Cl)c1Cc1c(O)c(Cl)cc(Cl)c1Cl
inactive: [1] | [19] | [16]
active: [2] 12.7 µM | [3] 0.657 µM | [4] 13 µM | [5] 2.02 µM | [6] 32.6 µM | [7] 1.31 µM | [8] 2.48 µM | [9] 28.2 µM | [10] 31.1 µM | [11] 5.1 µM | [12] 2260 nM | [20] 13.7 µM | [13] 1.05 µM | [14] 6.35 µM | [15] 5.21 µM | [17] 2.26 µM | [18] 0.675 µM

CC(C)C[C@H](NC(=O)OCC1c2ccccc2-c2ccccc21)C(=O)O
inactive: [1] | [2] | [3]

C=C(C)[C@H]1CC=C(C)C(=O)C1
inactive: [1] | [2] | [3] | [4] | [5] | [6] | [7] | [8] | [9] | [10] | [19] | [11] | [12] | [20] | [13] | [14] | [15] | [16] | [17] | [18]
